Screening results from PubChem.
Only some compounds are listed: those with a hit (about 2% of all), similar ones and a draw of the others.
MBD2 DNA inh – inhibitors of MBD2 binding to methylated DNA, primary screen, biochemical, TR-FRET, DNA-binding domain, human. Methyl-CpG-binding domain protein 2 (Homo sapiens), Q9UBB5. MBD2 binding to methylated oligonucleotide. inhibition, % at 4.4 µM. actives 0.31% (n = 370,000). AID 686964, 2013; in the data active = inhibition above about 13%
UHRF1 binding – UHRF1 methylated DNA binding inhibitors, primary screen, counter-screen for MBD2 inhibitor project, biochemical, TR-FRET, human UHRF1, single concentration. actives 0.75% (n = 370,000). inhibition, % at 4.4 µM. UHRF1 binding to methylated oligo. E3 ubiquitin-protein ligase UHRF1 (Homo sapiens), Q96T88; in the data active = inhibition above about 21%;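 also: UHRF1 SRA domain binding a hemimethylated CpG hairpin DNA probe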
Target sequence (Q96T88 whole entry, looked up, the tested form may be a part): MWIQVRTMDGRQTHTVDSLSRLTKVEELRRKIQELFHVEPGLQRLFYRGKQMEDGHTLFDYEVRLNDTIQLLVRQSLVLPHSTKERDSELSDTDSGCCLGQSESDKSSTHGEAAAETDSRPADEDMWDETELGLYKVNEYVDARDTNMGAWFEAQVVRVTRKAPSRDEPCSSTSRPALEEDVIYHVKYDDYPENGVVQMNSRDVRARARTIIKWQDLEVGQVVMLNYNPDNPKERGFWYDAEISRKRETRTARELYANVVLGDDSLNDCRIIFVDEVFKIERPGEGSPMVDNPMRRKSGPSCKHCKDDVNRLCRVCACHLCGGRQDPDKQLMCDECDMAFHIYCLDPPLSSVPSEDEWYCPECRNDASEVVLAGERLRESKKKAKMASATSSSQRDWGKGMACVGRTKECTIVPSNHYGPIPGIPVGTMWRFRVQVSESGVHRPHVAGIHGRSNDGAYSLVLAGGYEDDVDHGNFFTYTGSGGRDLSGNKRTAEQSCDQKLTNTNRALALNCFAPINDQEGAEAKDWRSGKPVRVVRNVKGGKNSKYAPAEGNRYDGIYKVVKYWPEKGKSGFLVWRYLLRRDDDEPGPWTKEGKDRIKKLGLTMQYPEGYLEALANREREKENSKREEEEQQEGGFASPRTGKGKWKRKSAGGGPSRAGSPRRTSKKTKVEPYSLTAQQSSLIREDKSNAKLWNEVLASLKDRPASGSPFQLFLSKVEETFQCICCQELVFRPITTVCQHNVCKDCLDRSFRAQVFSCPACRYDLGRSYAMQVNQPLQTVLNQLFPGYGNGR
LEDGF integ inh – blockers of LEDGF/p75-dependent integrase strand transfer – biochemical, TR-FRET, high throughput, primary screen; AID 743269, 2014; TR-FRET IN-LEDGF/p75 DNA integration, Eu/Cy5; inhibition, % at 3.7 µM; HIV-1 integrase (with human LEDGF/p75); actives 0.64% (n = 370,000);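 active = inhibition above the screen-wide mean plus 3 SD, cut at about 13% in these data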;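 also: signal is the Cy5 over europium emission ratio at 671 and 618 nm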
TCR CD3 inh – inhibitors of human TCR-CD3 interaction, primary screen, biochemical, fluorescence, TAMRA-labeled TCR probe; actives 0.37% (n = 360,000); T-cell receptor (TCR); inhibition, % at 9.4 µM; in the data active = inhibition above about 19%;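 also: recombinant mutant TCR 2C K166C tagged with TAMRA read by polarization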
Rin1-Abl PPI inh – inhibitors of Rin1-Abl protein binding, primary screen, biochemical, TR-FRET | inhibition, % at 7.35 µM | AID 588664, 2011 | actives 0.4% (n = 360,000) | Tyrosine-protein kinase ABL1 (Homo sapiens) + Ras and Rab interactor 1 (Homo sapiens), …; in the data active = inhibition above about 5%, passing the limit was not always enough
UHRF1 DNA bind – UHRF1 methylated DNA binding inhibitors, counter-screen for MBD2 inhibitor project, biochemical, TR-FRET, human UHRF1; shares compounds with MBD2 DNA inh; UHRF1 binding to methylated oligonucleotide; inhibition, % at 4.4 µM; actives 25% (n = 1,000); in the data active = inhibition above about 21%;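 also: UHRF1 SRA domain binding a labeled hemimethylated CpG hairpin DNA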
MBD2 confirm – inhibitors of MBD2 binding to methylated DNA, confirmation, biochemical, TR-FRET, DNA-binding domain, human | shares compounds with MBD2 DNA inh | TR-FRET MBD2-DBD binding to methylated oligonucleotide | inhibition, % at 4.4 µM | actives 26% (n = 1,000) | AID 720531, 2013
IN multimer act – HIV-1 IN multimer formation enhancers, counter-screen for LEDGF/p75 integration inhibitor project, biochemical, TR-FRET. TR-FRET HIV-1 integrase multimerization. actives 17% (n = 2,000). activation, % at 7.7 µM. shares compounds with LEDGF integ inh; in the data active = activation above about 8.9%
TR-FRET interf – TR-FRET optical interference artefacts, confirmation, artefact control for LEDGF/p75-dependent integration inhibitor project, biochemical, HIV-1 IN multimerization. shares compounds with LEDGF integ inh. TR-FRET optical interference counterscreen. inhibition, % at 7.7 µM. 2,000 tested, under 10 active. AID 1053135, 2014;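 active = inhibition above the mean over all tested compounds plus 3 SD, which no compound reached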
IN-LEDGF confirm – inhibitors of HIV-1 IN-LEDGF/p75 DNA integration, confirmation, biochemical, TR-FRET; actives 36% (n = 2,000); AID 1053136, 2014; TR-FRET LEDGF/p75-dependent HIV-1 integration; inhibition, % at 3.7 µM; shares compounds with LEDGF integ inh
A number is an active result; - = inactive; . = no result shown. Rule as the data show it, unless noted: active = inhibition above about 14%; inactive = the rest.

SMILES	MBD2 DNA inh	UHRF1 binding	LEDGF integ inh	TCR CD3 inh	Rin1-Abl PPI inh	UHRF1 DNA bind	MBD2 confirm	IN multimer act	TR-FRET interf	IN-LEDGF confirm
CCCC[C@H](C(=O)N(CC)c1ccccc1)[C@@H](O)c1ccc(Cl)cc1	-	-	-	.	.	.	.	.	.	.
COCC(=O)N(c1ccc(C(C)(C)C)cc1)C(C(=O)NC(C)(C)C)c1cccnc1 (stereo not drawn)	-	-	-	.	.	.	.	.	.	.
CN(C)/C=C1\SC(=S)N(c2ccc(F)cc2)C1=O	-	-	-	-	-	.	.	.	.	.
CCOC(=O)C(C)Sc1ncc(-c2ccccc2)cn1 (stereo not drawn)	-	-	-	-	-	.	.	.	.	.
CCCn1c(NC(=O)c2ccccc2)nc(Cc2ccccc2)c1Cc1ccccc1	-	-	15	.	.	.	.	-	-	25
O=C1OC(c2ccc(Cl)cc2)=N/C1=C\C=C\c1ccco1	14.1	40.4	36.2	-	-	-	-	-	-	-
Cc1cc(C(=O)N/N=C/c2ccc(O)c([N+](=O)[O-])c2)n[nH]1	-	-	-	-	-	.	.	.	.	.
COC(=O)COc1ccc(C2Nc3c(Cl)ccc(C(=O)O)c3C3C=CCC32)cc1 (stereo not drawn)	18	46	66	-	-	-	-	-	-	21
Cc1cccc(N=C2NC(=O)/C(=C/C=C/c3ccco3)S2)c1C	17	48	49	-	-	21	-	9.7	-	63
COc1cc(/C=C(\C#N)C(=O)c2ccc(O)c(O)c2)cc(I)c1O	21.9	58.1	90.3	23.1	-	-	-	21.5	-	81.7
O=C(O)CCCCCCCCCCC1CCC(O)C1O (stereo not drawn)	-	-	-	-	-	.	.	.	.	.
CC(C)c1ccc(NC(=O)CSc2nc3ccccc3nc2N2CCCC2)cc1	-	-	-	-	-	.	.	.	.	.
COC(=O)C[C@@H]1CC[C@@H](NS(=O)(=O)c2ccc(OC)cc2)[C@@H](CO)O1	-	-	-	-	.	.	.	.	.	.
O=C(O)c1cc(N2C(=O)C=CC2=O)cc(N2C(=O)C=CC2=O)c1	79.8	96.6	61.5	-	-	77.2	39.4	-	-	52.9
COCCNC(=O)C1(C)CCCN(C(=O)c2ccc(C(=O)OC)cc2)C1 (stereo not drawn)	16.2	-	15.1	-	-	-	-	-	-	-
Oc1ccc(F)c2cccnc12	-	-	-	-	-	.	.	.	.	.
Cc1ccc(NC(=O)c2ccc(CSc3ccccn3)cc2)cc1	-	-	-	-	-	.	.	.	.	.
CCOC(=O)c1c(C)[nH]c(C(=O)N(C)CC(=O)Nc2ccc(OCC)c(OCC)c2)c1C	-	-	-	-	-	.	.	.	.	.
Nn1cnnc1N/N=C/c1cccc(Cl)c1Cl	-	-	56	-	-	.	.	-	-	-
O=C(Nc1ccc(F)cc1)OC1CC2CC1[C@H]1CCCCN1[C@H]2Cc1ccccc1 (stereo partly drawn)	-	-	-	.	.	.	.	.	.	.
COc1ccc(S(=O)(=O)/N=C2/NC(=O)/C(=C/c3ccco3)S2)cc1	22	76	39	-	-	-	-	-	-	-
COc1cc(/C=C/C=C2/CC/C(=C/C=C/c3ccc(O)c(OC)c3)C2=O)ccc1O	31	58	92	-	-	-	-	26	-	54
COc1ccc(CCN(C)C(=O)C2CCN(C(=O)Nc3ccccc3)CC2)cc1OC	-	-	-	-	-	.	.	.	.	.
Cc1ccc(-c2nc3c(c(=O)[nH]c(=O)n3Cc3ccccc3)n2C)o1	16	30	23	-	-	-	-	-	-	34
COc1ccccc1Cc1c(-c2ccc(OC)c(OC)c2)nc2cc(C)c(Br)c(C)n12	19	26	18	-	.	-	-	-	-	-
SMILES	MBD2 DNA inh	UHRF1 binding	LEDGF integ inh	TCR CD3 inh	Rin1-Abl PPI inh	UHRF1 DNA bind	MBD2 confirm	IN multimer act	TR-FRET interf	IN-LEDGF confirm
Clc1ccccc1OCCn1nnc2ccccc21	-	-	29	-	-	.	.	-	-	-
O=C(OCc1cn(Cc2ccc(F)c(F)c2)nn1)N1CCOCC1	-	-	-	.	.	.	.	.	.	.
COc1ccc(OC)c(NC(=O)COC(=O)/C=C/c2ccco2)c1	-	-	22	-	-	.	.	-	-	-
O=C(Nc1cc2c(oc1=O)CCCC2=O)c1ccc(Cl)cc1	16	41	17	-	-	29	16	-	-	22
CCCCCCCC(=O)N/N=C/c1ccco1	-	-	-	-	-	.	.	.	.	.
COc1cccc(OC)c1C(=O)N1CCNCC1	-	-	-	-	-	.	.	.	.	.
CCc1ccc(-c2cc(C(=O)O)c3ccccc3n2)s1	-	-	-	-	-	.	.	.	.	.
C=C(C)C(=O)Nc1cccc(C2=NOC3(C2)C[C@H](C(N)=O)N(C(=O)/C=C/C)C3)c1 (stereo partly drawn)	46	82	26	-	-	73	48	19	-	34
S=C(NC1CC1)SCc1ccco1	24	54	35	-	-	-	-	-	-	-
COc1ccc(OC)c(/C=N/NC(=O)CCc2ccc(O)c(O)c2)c1	-	-	58	-	-	.	.	-	-	-
O=C1NC(=Nc2ccccc2)S/C1=C\C=C\c1ccco1	-	-	34	-	-	.	.	16	-	58
COc1ccc(C#Cc2ccc3c(c2)O[C@H](CN(C)S(=O)(=O)c2ccccc2F)[C@H](C)CN([C@H](C)CO)S3(=O)=O)cc1	-	-	-	-	-	.	.	.	.	.
Cc1ccc(/C=C/C(=O)NCc2ccco2)o1	14	54	37	-	.	48	17	13	-	60
COc1ccc(OC)c2sc(N3CCN(c4ccccc4)CC3)nc12	-	-	-	-	-	.	.	.	.	.
Cc1c(N)cc(N)cc1C(=O)O	25.9	73.2	73.9	-	-	-	-	-	-	-
O=C(/C=C/c1ccco1)Nc1nc(-c2ccccc2)cs1	-	-	-	-	-	.	.	.	.	.
